# High-throughput results deposited in PubChem by National Center for Advancing Translational Sciences (NCATS).
# In the library only some 8% were active in any assay of this set; here they are far more common.
# KB-V1 cytotox – qHTS assay for MDR1-selective chemotherapeutics: Primary screen using the drug-selected MDR subline cells KB-V1; KB-V1 MDR cells viability, CellTiter-Glo, 72 h; Potency, µM (series often up to 46.1 µM), most hits filed as cytotoxic; 3.4% of 400,000 active; AID 1347076, 2019; further: nearly all actives have a fitted effect of over 60% in size
#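 Drug-selected KB-V1 cells, grown in DMEM lacking phenol red with 10% FBS, receive compound titrations; after three days at 37 degrees C, surviving cell ATP is quantified by CellTiter-Glo luminescence and responses normalized and curve-fitted.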
# SW480 rerep – A quantitative high throughput screen for small molecules that induce DNA re-replication in SW480 colon adenocarcinoma cells; Potency, µM (doses to about 46.1 µM), hits mostly activators; SW480 DNA re-replication, Hoechst DNA content imaging, 48 h; 1.8% of 340,000 active; AID 624297, 2012; further: nearly all actives have a fitted effect of over 55% in size
#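 Hoechst fluorescence of nuclei (405 nm excitation, 500-530 nm emission) measured by plate-scanning imager after 48 hr compound exposure at 37 C; re-replication scored as increased number of nuclei with elevated intensity.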
# MCF10A rerep – A quantitative high throughput screen for small molecules that induce DNA re-replication in MCF 10a normal breast cells | AID 624296, 2012 | MCF 10A DNA re-replication, Hoechst nuclear intensity, 48 h | Potency, µM (top dose mostly 46.1 µM), usual class: activators | 2.9% of 350,000 active; further: nearly all actives have a fitted effect of over 50% in size
# HT1080 IDH1KD tx – qHTS for induction of synthetic lethality in tumor cells producing 2HG: qHTS for the HT-1080-IDH1KD cell line; HT-1080 IDH1 knockdown viability, ATP luminescence, 48 h; Potency, µM (series often up to 46.1 µM), actives largely listed as cytotoxic; 2% of 360,000 active
#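 % activity derives from luminescence (CellTiter-Glo), normalised to DMSO and no-cell wells. HT-1080-IDH1KD cells, 750/well, had 48 h compound exposure at 37 °C.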
# KB-3-1 cytotox – qHTS assay for MDR1-selective chemotherapeutics: Primary screen using the parental adenocarcinoma cell KB-3-1 | Potency, µM (top dose mostly 46.1 µM), hits mostly cytotoxic | AID 1347075, 2019 | KB-3-1 viability, CellTiter-Glo ATP luminescence, 72 h | 1.4% of 400,000 active; further: nearly all actives have a fitted effect of over 60% in size
#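 Cytotoxicity in the drug-sensitive parental line KB-3-1 was scored as loss of CellTiter-Glo luminescence following 72 h incubation with compound. Values come from curve fitting of normalized concentration-response data.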
# HT1080-NT tox – qHTS for induction of synthetic lethality in tumor cells producing 2HG: qHTS for the HT-1080-NT fibrosarcoma cell line; HT-1080-NT fibrosarcoma viability, CellTiter-Glo ATP luminescence, 48 h; 1.6% of 360,000 active; AID 686970, 2013; Potency, µM (top dose mostly 46.1 µM), hits mostly cytotoxic;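 further: NT is the 2HG producing partner of a matched IDH1 knockdown line; nearly all actives have a fitted effect of over 55% in size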
#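 Viability of the 2HG-overproducing fibrosarcoma line after 48 hours of compound exposure at 37 degrees C was determined by luminescence with CellTiter-Glo, and concentration-effect curves were then fitted and categorized.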
# A number is an active result; – = inactive; ? = inconclusive; · = not tested or not shown; [ ] = remark or other dose. The call rests on the fitted dose curve; in most records, active means well fitted curve in the direction sought with a large enough effect; inconclusive means small, poorly fitted or top-dose-only effect, or another doubt; inactive means no such curve, though single readings can be large; an effect the other way counts as inactive or inconclusive.
SMILES,KB-V1 cytotox,SW480 rerep,MCF10A rerep,HT1080 IDH1KD tx,KB-3-1 cytotox,HT1080-NT tox
CCCc1cc(-c2nc(N)ncc2-c2ccc3c(c2)OCCCO3)c(O)cc1OC,2.91µM,?,?,?,–,–
Cn1nnnc1Sc1ncnc2scc(-c3ccccc3)c12,?,16µM,?,–,?,–
CCN(CC)S(=O)(=O)c1ccc2oc(C(=O)N3CCc4ccccc4C3)c(C)c2c1,9.2µM,–,–,–,?,–
Cc1cc(Cl)c(S(=O)(=O)Nc2ccc(S(=O)(=O)N3CCOCC3)cc2)cc1OCC(N)=O,–,–,–,–,–,–
O=C(NCc1ccc(Cl)cc1)C1CCCN1C(=O)Nc1ccccc1 (stereo unspecified),–,–,–,–,–,–
CCCOC(=O)c1c(NC(=O)CCC(=O)O)sc2c1CCCCC2,?,–,–,–,?,–
CCC(OC(=O)C(NC(=O)c1ccccc1)c1ccccc1)C(=O)Nc1cc(C)on1 (stereo unspecified),–,?,5.8µM,–,–,–
CCOc1ccc(N(Cc2cc3cc(OC)ccc3[nH]c2=O)S(C)(=O)=O)cc1,15µM,–,–,?,–,–
CCCC(C(=O)NC1CCCC1)N(CC1CCCO1)C(=O)c1snc(C(N)=O)c1N (stereo unspecified),4.11µM,–,–,–,–,–
CC(C)CN(Cc1cc(=O)oc2cc(-c3ccccc3)c(O)cc12)CC(C)C,–,–,?,?,?,26µM
CC(CN1CCOCC1)OC(=O)C(c1ccccc1)c1ccccc1 (stereo unspecified),–,–,–,–,–,–
Cc1cccc(/C=N/NC(=O)c2cc(-c3cccnc3)nc3ccccc23)c1,–,–,–,–,–,–
Cc1cccc(C(=O)Nc2sc(C)c(-c3ccccc3)c2C#N)c1,?,–,9.2µM,?,–,–
O=C(NCC1CCCC(CNC(=O)N2CCc3ccccc32)C1)N1CCc2ccccc21 (stereo unspecified),5.2µM,?,–,20µM,–,?
Cc1n[nH]c(=O)nc1NCc1ccc(Cl)cc1,–,–,–,–,–,–
CC[C@@H]1C(c2ccccc2)=NN(c2ccccc2)[C@H]1C(=O)N1CCOC1=O,–,–,23µM,–,–,–
CCOC(=O)c1ccc(NC(=O)CSc2n[nH]c(-c3ccncc3)n2)cc1,–,–,–,–,–,–
Cn1cccc1Cc1nnc(SCC(=O)Nc2ccc3c(c2)OCCO3)n1-c1ccc(F)cc1,–,–,–,–,–,–
Cc1ccc(/C=N/Nc2nc(C(C)(C)C)cs2)o1,–,–,9.2µM,–,–,–
Cc1onc(-c2ccccc2)c1C(=O)Nc1sccc1C#N,–,–,–,–,–,–
CCNC(=O)N1c2ccc(OCC)cc2C(C)=CC1(C)C,–,–,14µM,–,–,–
COc1ccc(NC(=O)C2CCN(S(=O)(=O)c3ccc4c(c3)NC(=O)C(C)S4)CC2)cc1 (stereo unspecified),–,–,?,?,–,?
COc1ccc(-c2oc(=O)c3cc(OC)c(OC)cc3c2/C=C/c2ccc(OC(C)=O)cc2)cc1,–,?,?,?,–,–
C/C(=N\Nc1nccnc1Cl)c1c(F)c(F)c(F)c(F)c1F,–,–,–,–,–,–
COC(=O)CNc1c(-c2ccccn2)nc2ccc(Br)cn12,5.2µM,–,–,–,–,–
SMILES,KB-V1 cytotox,SW480 rerep,MCF10A rerep,HT1080 IDH1KD tx,KB-3-1 cytotox,HT1080-NT tox
COc1ccc(CCNC(=O)c2cc(COc3c(F)cccc3F)on2)c(OC)c1,–,–,–,–,–,–
COCCSc1nnc(NC(=O)Cc2ccccc2OC)s1,18µM,–,–,–,–,–
COCCNC(=O)c1c[nH]c2ccc(S(=O)(=O)N3CCc4ccccc43)cc2c1=O,–,–,–,2.3µM,?,2.3µM
O=C(Nc1ccccc1)C12CC3CC(C1)CC(n1cnc([N+](=O)[O-])n1)(C3)C2,–,–,–,–,–,–
CCOc1ccc(C(=O)OCC(=O)NCCNC(=O)COC(=O)c2ccc(OCC)cc2)cc1,–,–,–,–,–,–
O=C(NCCCN1CCOCC1)c1cc(-c2ccccc2)nc2ccccc12,–,–,–,–,–,–
Cc1ccccc1CN(C)CC(=O)Nc1ccccc1-c1ccccc1,?,–,15µM,–,–,–
[2H]c1c([2H])c([2H])c(C(=O)c2sc(N3CCCCCC3)nc2-c2ccccc2)c([2H])c1[2H],–,–,9.2µM,–,?,–
O=C(N/N=C\c1ccc([N+](=O)[O-])s1)C1COc2ccccc2O1 (stereo unspecified),–,–,–,–,–,?
C[C@H](O)[C@@H]1CN2CCc3c([nH]c4ccc(-c5ccc6c(c5)OCO6)cc34)[C@@H]2C[C@@H]1N(C)C(=O)NC1CCCCC1,?,·,·,–,0.581µM,–
Cc1cc(N(C)C)cc(C)c1/C=C/c1cc[n+](C)c2ccccc12,–,·,·,·,4.6µM,·
CC(=O)CSc1nnc(CN2C(=O)CSc3ccc(C(F)(F)F)cc32)n1C,–,–,–,–,–,–
CN(C(=O)NC1CCCCC1)[C@H]1C[C@H]2c3[nH]c4ccccc4c3CCN2C(=O)[C@H]1CO,–,·,·,–,6.51µM,–
Cc1ccc(NC(=O)c2ccc(OC(=O)COc3ccc(Cl)c(C)c3)cc2)cc1,–,·,–,–,–,–
COc1cccc(CNC(=O)COC(=O)C2CCN(c3ccc(C(F)(F)F)cn3)CC2)c1,–,–,–,–,–,–
Cc1cccc(Cc2cnc(NC(=O)c3ccc(C)o3)s2)c1,–,–,2.6µM,?,?,–
Cc1ccc2c(c1)c1c3n2CC(=C2C(=O)OC(C)(C)OC2=O)NC3CCC1 (stereo unspecified),21µM,–,–,–,–,?
